The text below walks through data of PubChem BioAssay (Tox21).

Results filed as inconclusive are left out. Unmarked numbers belong to inactive results. Calls of active or inactive are those of the source. Calls come from the whole dose curve; as a rule, active = well fitted curve in the direction sought with a large enough effect in the repeat runs; inconclusive = weak or mixed curves; inactive = no such curve, though single readings can be large; an effect the other way counts as inactive or inconclusive. Non-standard residues stand in square brackets, D forms with d. Residues, ends and D or L forms follow the SMILES beside them. pGlu = O=C1CC[C@@H](C(=O)O)N1; Thz = O=C(O)[C@@H]1CSCN1
% is set by controls: 0 for no effect and ±100 for the full control effect; potency is the fitted concentration of half-maximal effect.

Chain of Aryl hydrocarbon receptor (Homo sapiens) (P35869 whole entry, looked up): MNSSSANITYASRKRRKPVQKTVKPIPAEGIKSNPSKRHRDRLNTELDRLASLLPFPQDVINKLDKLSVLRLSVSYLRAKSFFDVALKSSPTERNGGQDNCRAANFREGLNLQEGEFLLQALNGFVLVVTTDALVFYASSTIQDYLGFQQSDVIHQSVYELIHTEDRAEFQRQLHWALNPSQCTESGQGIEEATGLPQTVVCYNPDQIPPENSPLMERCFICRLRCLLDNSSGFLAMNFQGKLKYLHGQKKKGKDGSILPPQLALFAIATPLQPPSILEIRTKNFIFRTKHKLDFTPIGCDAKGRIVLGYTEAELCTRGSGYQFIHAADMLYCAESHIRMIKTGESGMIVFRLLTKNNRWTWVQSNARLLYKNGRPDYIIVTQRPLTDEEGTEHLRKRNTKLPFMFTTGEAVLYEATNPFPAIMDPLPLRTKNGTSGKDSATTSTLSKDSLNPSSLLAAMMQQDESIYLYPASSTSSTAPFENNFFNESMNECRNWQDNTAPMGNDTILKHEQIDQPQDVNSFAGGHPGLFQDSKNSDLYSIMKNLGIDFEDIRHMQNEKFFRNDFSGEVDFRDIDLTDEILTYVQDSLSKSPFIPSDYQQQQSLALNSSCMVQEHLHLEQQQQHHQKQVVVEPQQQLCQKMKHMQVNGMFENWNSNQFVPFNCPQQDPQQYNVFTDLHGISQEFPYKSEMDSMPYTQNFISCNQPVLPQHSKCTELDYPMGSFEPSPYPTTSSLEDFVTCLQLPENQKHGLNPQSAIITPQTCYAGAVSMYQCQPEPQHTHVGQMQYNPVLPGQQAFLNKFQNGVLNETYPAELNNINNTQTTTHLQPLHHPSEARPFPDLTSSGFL

In one test the target is Aryl hydrocarbon receptor (Homo sapiens) (UniProt P35869). Kind of test: qHTS assay to identify small molecule that activate the aryl hydrocarbon receptor (AhR) signaling pathway (AID 743085).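 For activation: HG2L7.5c1 human HepG2 liver cells with stably integrated DRE-driven firefly reporter.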 Note: nearly all actives have a fitted effect of over 15% in size. The conditions noted are these: HepG2 AhR-luc (HG2L7.5c1), luciferase, 24 h; series mostly up to 70.3 µM; activation: at the top concentration. A digest of the protocol:
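Luminescence read-out: ONE-Glo reagent, 30 min at room temperature, in HG2L7.5c1 HepG2 reporter cells treated 24 h at 37C. Viability was measured beforehand by CellTiter-Fluor fluorescence after 30 min at 37C.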
In the case of `O=C1NCCN1c1ncc([N+](=O)[O-])s1`, the “activation” value was -1.09% [at 32.5 µM].

Turning to `CN[C@@H]1[C@H](O[C@H]2[C@H](O[C@H]3[C@H](O)[C@@H](O)[C@H](N=C(N)N)[C@@H](O)[C@@H]3N=C(N)N)O[C@@H](C)[C@]2(O)CO)O[C@@H](CO)[C@H](O)[C@H]1O`, the “activation” value was -1.66%.

For `CCC(=O)O[C@]1(C(=O)CCl)[C@@H](C)C[C@H]2[C@@H]3C[C@H](F)C4=CC(=O)C=C[C@]4(C)[C@@]3(F)[C@@H](O)C[C@@]21C`, the Potency is 3.35 µM (active).

Turning to `NCCCC[C@H](N)C(=O)O`, the “activation” value is -0.394%.

`COc1cc2c(cc1OC)CC(=O)N(CCCN(C)C[C@H]1Cc3cc(OC)c(OC)cc31)CC2`: the “activation” value was 6.14%.

For the compound `CCCCC/C=C\C/C=C\C/C=C\CCCCC(=O)O`, the “activation” value was -0.615%.

For the compound `NC(=O)c1ccc[n+]([C@@H]2O[C@H](COP(=O)([O-])OP(=O)(O)OC[C@H]3O[C@@H](n4cnc5c(N)ncnc54)[C@H](O)[C@@H]3O)[C@@H](O)[C@H]2O)c1`, the “activation” value is 0.844% [at 32.5 µM].

As for `C=C1C(=O)O[C@H]2[C@H]1CC/C(C)=C\CC[C@@]1(C)O[C@@H]21`, the “activation” value was -13.8%.

On to `C#C[C@]1(O)CC[C@H]2[C@@H]3CCC4=CC(=O)CC[C@@H]4[C@H]3C(=C)C[C@@]21CC`, for which the “activation” value is -3.23%.

With `CN1CCN(C(c2ccccc2)c2ccc(Cl)cc2)CC1` (stereo not given), the “activation” value was -1.4% [at 32.5 µM].

As to `CC(C)(C)C(=O)OCOC(=O)[C@@H]1N2C(=O)[C@@H](N=CN3CCCCCC3)[C@H]2SC1(C)C`, the “activation” value was -1.6% [at 32.5 µM].

As to `CCCOc1ccc2nc(NC(=O)OC)sc2c1`, the Potency was 4.22 µM (active).

For `O=C1CCC(=O)N1CO`, the “activation” value is -4.28%.

For `Cc1ccc(S(=O)(=O)NC(=O)N[C@@H](C)Cc2ccccc2)cc1`, the “activation” value is -3.42%.

Take `CC(C)N=c1cc2n(-c3ccc(Cl)cc3)c3ccccc3nc-2cc1Nc1ccc(Cl)cc1`: the “activation” value is 0.301% [at 32.5 µM].

For `C#C[C@]1(O)CC[C@H]2[C@@H]3CCC4=CCCC[C@@H]4[C@H]3C(=C)C[C@@]21CC`, the “activation” value is 6.76%.

Regarding `COc1cc(C)c(/C=C/C(C)=C/C=C/C(C)=C/C(=O)O)c(C)c1C`, the “activation” value was 5.38%.

In the case of `C=C1CC[C@@H]2[C@](C)(CO)[C@H](O)CC[C@@]2(C)[C@@H]1C/C=C1/C(=O)OC[C@H]1O`, the “activation” value was -0.726%.

Take `CC1=C(/C=C/C(C)=C/C=C/C(C)=C/C(=O)Oc2c(C)c(C)c3c(c2C)CC[C@@](C)(CCC[C@H](C)CCC[C@H](C)CCCC(C)C)O3)C(C)(C)CCC1`: the “activation” value was -0.0407%.

Turning to `C#C[C@]1(O)CC[C@H]2[C@@H]3CCC4=C/C(=N/O)CC[C@@H]4[C@H]3CC[C@@]21CC`, the “activation” value was -3.94%.

Test system in the next test: not listed separately
The test is described as follows: qHTS assay to identify small molecule that activate the aryl hydrocarbon receptor (AhR) signaling pathway - cell viability counter screen (AID 743086). Note: nearly all actives have a fitted effect of over 45% in size. The settings on record: HepG2-AhR-luc viability, CellTiter-Fluor, 24 h; series mostly up to 70.3 µM; viability change, negative = cytotoxic: at the top concentration. A digest of the protocol: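 Cytotoxicity counter screen: CellTiter-Fluor signal (30 min, 37 C) in 4000 HepG2 cells/well carrying the DRE-luciferase reporter, following 24 h compound exposure at 37 C.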
As to `O=C1CC[C@@H](C(=O)N2CSC[C@H]2C(=O)O)N1` ([pGlu]-[Thz]-OH), the “viability change, negative = cytotoxic” value is -4.54%.

On to `COc1ccc(CC2c3cc(OC)c(OC)cc3CC[N+]2(C)CCC(=O)OCCCCCOC(=O)CC[N+]2(C)CCc3cc(OC)c(OC)cc3C2Cc2ccc(OC)c(OC)c2)cc1OC` (stereo not given), for which the “viability change, negative = cytotoxic” value is -3.3% [at 32.5 µM].

`CO[C@H]1O[C@@H]2O[C@@]3(C)CC[C@H]4[C@H](C)CC[C@@H]([C@H]1C)[C@@]24OO3`: the “viability change, negative = cytotoxic” value was 4.58%.

Turning to `CO[C@H]1C[C@@H]2CC[C@@H](C)[C@@](O)(O2)C(=O)C(=O)N2CCCC[C@H]2C(=O)O[C@H]([C@H](C)C[C@@H]2CC[C@@H](OCCO)[C@H](OC)C2)CC(=O)[C@H](C)/C=C(\C)[C@@H](O)[C@@H](OC)C(=O)[C@H](C)C[C@H](C)/C=C/C=C/C=C/1C`, the Potency was 11.9 µM (active).

With `COc1ccc(-c2noc(CC(=O)O)c2-c2ccc(OC)cc2)cc1`, the “viability change, negative = cytotoxic” value was -0.531%.

On to `Cn1c(O)c(N=NC(N)=S)c2ccccc21`, for which the Potency was 2.98 µM (active).

In the case of `Nc1ncnc2c1ncn2CCOCP(=O)(O)O`, the “viability change, negative = cytotoxic” value was 7.15%.

Consider `CC(CCc1ccc(O)cc1)NCC(O)c1ccc(O)cc1` (stereo not given), for which the “viability change, negative = cytotoxic” value was -15%.

For the compound `C[C@H](CCCC(C)(C)O)[C@H]1CC[C@H]2[C@@H]3CC=C4C[C@@H](O)CC[C@]4(C)[C@H]3CC[C@]12C`, the “viability change, negative = cytotoxic” value is 15.3%.

With `Nc1nc(=O)n([C@@H]2CS[C@H](CO)O2)cc1F`, the “viability change, negative = cytotoxic” value was 0.924%.

Take `CO[C@H]1C[C@@H]2CC[C@@H](C)[C@@](O)(O2)C(=O)C(=O)N2CCCC[C@H]2C(=O)O[C@H]([C@H](C)C[C@@H]2CC[C@@H](OC(=O)C(C)(CO)CO)[C@H](OC)C2)CC(=O)[C@H](C)/C=C(\C)[C@@H](O)[C@@H](OC)C(=O)[C@H](C)C[C@H](C)/C=C/C=C/C=C/1C`: the “viability change, negative = cytotoxic” value is 28.8%.

`O=C1NCCN1c1ncc([N+](=O)[O-])s1`: the “viability change, negative = cytotoxic” value was -9.02% [at 32.5 µM].

Consider `CC(/C=C/C=C(\C)C(=O)O[C@@H]1O[C@H](CO[C@@H]2O[C@H](CO)[C@@H](O)[C@H](O)[C@H]2O)[C@@H](O)[C@H](O)[C@H]1O)=C\C=C\C=C(C)\C=C\C=C(/C)C(=O)O[C@@H]1O[C@H](CO[C@@H]2O[C@H](CO)[C@@H](O)[C@H](O)[C@H]2O)[C@@H](O)[C@H](O)[C@H]1O`, for which the “viability change, negative = cytotoxic” value was -3.86%.

`CNC(=O)[C@H](Cc1c[nH]c2ccccc12)NC(=O)[C@@H](CC(=O)NO)CC(C)C`: the Potency was 0.596 µM (active).

Take `CN[C@@H]1[C@H](O[C@H]2[C@H](O[C@H]3[C@H](O)[C@@H](O)[C@H](N=C(N)N)[C@@H](O)[C@@H]3N=C(N)N)O[C@@H](C)[C@]2(O)CO)O[C@@H](CO)[C@H](O)[C@H]1O`: the “viability change, negative = cytotoxic” value was 0.155%.

As to `CC(C)(C)NCC(O)c1ccc(O)c(CO)n1` (stereo not given), the “viability change, negative = cytotoxic” value is 11.6%.

For the compound `CCC(=O)O[C@]1(C(=O)CCl)[C@@H](C)C[C@H]2[C@@H]3C[C@H](F)C4=CC(=O)C=C[C@]4(C)[C@@]3(F)[C@@H](O)C[C@@]21C`, the “viability change, negative = cytotoxic” value was -18.7%.

In the case of `NCCCC[C@H](N)C(=O)O`, the “viability change, negative = cytotoxic” value was 17.2%.

For the compound `COc1cc2c(cc1OC)CC(=O)N(CCCN(C)C[C@H]1Cc3cc(OC)c(OC)cc31)CC2`, the “viability change, negative = cytotoxic” value was 5.87%.

As for `CCCCC/C=C\C/C=C\C/C=C\CCCCC(=O)O`, the “viability change, negative = cytotoxic” value is -1.2%.

On to `NC(=O)c1ccc[n+]([C@@H]2O[C@H](COP(=O)([O-])OP(=O)(O)OC[C@H]3O[C@@H](n4cnc5c(N)ncnc54)[C@H](O)[C@@H]3O)[C@@H](O)[C@H]2O)c1`, for which the “viability change, negative = cytotoxic” value was -0.349% [at 32.5 µM].

With `C=C1C(=O)O[C@H]2[C@H]1CC/C(C)=C\CC[C@@]1(C)O[C@@H]21`, the Potency is 16.8 µM (active).

Regarding `C#C[C@]1(O)CC[C@H]2[C@@H]3CCC4=CC(=O)CC[C@@H]4[C@H]3C(=C)C[C@@]21CC`, the “viability change, negative = cytotoxic” value was -1.5%.

For `CC(C)(C)C(=O)OCOC(=O)[C@@H]1N2C(=O)[C@@H](N=CN3CCCCCC3)[C@H]2SC1(C)C`, the “viability change, negative = cytotoxic” value was -8.32% [at 32.5 µM].

Turning to `CCCOc1ccc2nc(NC(=O)OC)sc2c1`, the “viability change, negative = cytotoxic” value is -2.28%.

As for `O=C1CCC(=O)N1CO`, the “viability change, negative = cytotoxic” value is 2.04%.

Turning to `C=Cc1c(C)c2cc3nc(cc4[nH]c(cc5nc(cc1[nH]2)C(C)=C5CCC(=O)OC)c(CCC(=O)O)c4C)[C@@]1(C)C3=CC=C(C(=O)OC)[C@H]1C(=O)OC`, the “viability change, negative = cytotoxic” value was -22.1%.

Take `Cc1ccc(S(=O)(=O)NC(=O)N[C@@H](C)Cc2ccccc2)cc1`: the “viability change, negative = cytotoxic” value is -11.3%.

With `CC(C)N=c1cc2n(-c3ccc(Cl)cc3)c3ccccc3nc-2cc1Nc1ccc(Cl)cc1`, the “viability change, negative = cytotoxic” value was -22% [at 32.5 µM].

For `NC(=O)OC[C@@H]1[C@H](NC(=O)/C(=N\OCC(=O)O)c2csc(N)n2)C(=O)N1S(=O)(=O)O`, the “viability change, negative = cytotoxic” value is -9.4%.

For `C#C[C@]1(O)CC[C@H]2[C@@H]3CCC4=CCCC[C@@H]4[C@H]3C(=C)C[C@@]21CC`, the “viability change, negative = cytotoxic” value is 1.09%.

For the compound `COc1cc(C)c(/C=C/C(C)=C/C=C/C(C)=C/C(=O)O)c(C)c1C`, the “viability change, negative = cytotoxic” value is 1.34%.

With `C=C1CC[C@@H]2[C@](C)(CO)[C@H](O)CC[C@@]2(C)[C@@H]1C/C=C1/C(=O)OC[C@H]1O`, the “viability change, negative = cytotoxic” value was -4.43%.

With `CC1=C(/C=C/C(C)=C/C=C/C(C)=C/C(=O)Oc2c(C)c(C)c3c(c2C)CC[C@@](C)(CCC[C@H](C)CCC[C@H](C)CCCC(C)C)O3)C(C)(C)CCC1`, the “viability change, negative = cytotoxic” value is 1.18%.

For `C#C[C@]1(O)CC[C@H]2[C@@H]3CCC4=C/C(=N/O)CC[C@@H]4[C@H]3CC[C@@]21CC`, the “viability change, negative = cytotoxic” value was -27.7%.
